Assay [1] has as its target Nuclear receptor coactivator 3 (Homo sapiens) (UniProt Q9Y6Q9). The assay is described as follows: NCOA3 GAL4-fusion reporter inhibition – cell-based, luminescence, quadruplicate, confirmation (AID 588792;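 active = mean inhibition over 43.08%, the solvent-only control mean plus 3 SD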;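 note: 0% = DMSO treated cells and 100% = gossypol at 36 µM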). The following applies: HEK293 GAL4-SRC3 luciferase reporter, at 3.6 µM, stronger effect = higher value. (A reporter such as luciferase makes a cellular process visible.)
In assay [2] the test system is transactivating tegument protein VP16 (Human herpesvirus 1), Gal4-VP16 luciferase reporter. The assay is described as follows: repression of VP16-driven luciferase reporter – cell-based, luminescence, high throughput, counter-screen for SRC3 inhibitor project (AID 588794; in the data active = inhibition above about 30%). The following applies: mammalian cells, at 3.6 µM, stronger effect = higher value.
Assay [3] concerns the target Nuclear receptor coactivator 1 (Homo sapiens) (UniProt Q15788). The assay is described as follows: NCOA1 GAL4-fusion reporter inhibition – cell-based, luminescence, quadruplicate, confirmation (AID 588820).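 Note: 0% = DMSO wells and 100% = gossypol 36 µM treated wells.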 The note with it: HEK293 GAL4-SRC1 luciferase reporter, at 3.6 µM, stronger effect = higher value.
Assay [4] is described as follows: repression of VP16-driven luciferase reporter – cell-based, luminescence, high throughput, counter-screen for SRC1 inhibitor project (AID 588824; in the data active = inhibition above about 25%). The following applies: cell-based VP16 transactivation luciferase luminescence; at 3.6 µM; stronger effect = higher value.
Assay [5] can be described thus: StAR promoter reporter inhibitors, counter-screen for LRH-1 inverse agonist project, cell-based, luminescence, high throughput (AID 651611; in the data active = inhibition above about 28%). The note with it: StAR promoter luciferase reporter counterscreen, at 3.6 µM, stronger effect = higher value. On the technique in general: The purpose of a counterscreen is to sort out artefacts and off-target activity.
The target of assay [6] is Nuclear receptor subfamily 5 group A member 2 (Homo sapiens) (UniProt O00482). The experiment in a line: NR5A2 activity suppression in reporter cells – cell-based, luminescence, confirmation (AID 651613; in the data active = inhibition above about 42%;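 note: HEK293T cells co-transfected with LRH-1 and StAR promoter luciferase reporter; 0% = vehicle wells and 100% = parental cells lacking receptor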). The following applies: cell-based LRH-1 luciferase reporter, inverse agonism; at 3.6 µM; stronger effect = higher value.
Chain of Nuclear receptor subfamily 5 group A member 2 (Homo sapiens) (O00482 whole entry, looked up): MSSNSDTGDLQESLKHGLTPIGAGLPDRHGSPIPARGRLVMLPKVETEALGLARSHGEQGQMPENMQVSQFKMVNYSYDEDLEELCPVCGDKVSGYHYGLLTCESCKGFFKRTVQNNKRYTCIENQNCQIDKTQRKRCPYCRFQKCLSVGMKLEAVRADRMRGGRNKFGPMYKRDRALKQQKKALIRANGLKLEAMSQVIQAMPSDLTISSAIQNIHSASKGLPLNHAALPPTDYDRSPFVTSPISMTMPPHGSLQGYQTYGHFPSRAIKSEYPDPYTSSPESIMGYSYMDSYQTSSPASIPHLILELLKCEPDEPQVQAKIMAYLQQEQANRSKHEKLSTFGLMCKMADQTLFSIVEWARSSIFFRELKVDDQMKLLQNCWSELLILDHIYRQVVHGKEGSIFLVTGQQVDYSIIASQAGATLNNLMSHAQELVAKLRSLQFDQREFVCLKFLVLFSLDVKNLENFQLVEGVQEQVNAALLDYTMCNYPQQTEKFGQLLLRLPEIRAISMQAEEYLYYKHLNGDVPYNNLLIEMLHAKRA
The target of assay [7] is Steroidogenic factor 1 (Homo sapiens) (UniProt Q13285). The experiment in a line: inverse agonism at SF1 nuclear receptor – cell-based, luminescence, high throughput, counter-screen for LRH-1 inverse agonist project (AID 651614; in the data active = inhibition above about 44%;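 note: cells cotransfected with StAR promoter reporter and SF1 expression vector; 0% = vehicle on cells with receptor and 100% = vehicle on cells lacking receptor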). The following applies: cell-based SF1 luciferase reporter, at 3.6 µM, stronger effect = higher value.
Chain of Steroidogenic factor 1 (Homo sapiens) (Q13285 whole entry, looked up, the tested form may be a part): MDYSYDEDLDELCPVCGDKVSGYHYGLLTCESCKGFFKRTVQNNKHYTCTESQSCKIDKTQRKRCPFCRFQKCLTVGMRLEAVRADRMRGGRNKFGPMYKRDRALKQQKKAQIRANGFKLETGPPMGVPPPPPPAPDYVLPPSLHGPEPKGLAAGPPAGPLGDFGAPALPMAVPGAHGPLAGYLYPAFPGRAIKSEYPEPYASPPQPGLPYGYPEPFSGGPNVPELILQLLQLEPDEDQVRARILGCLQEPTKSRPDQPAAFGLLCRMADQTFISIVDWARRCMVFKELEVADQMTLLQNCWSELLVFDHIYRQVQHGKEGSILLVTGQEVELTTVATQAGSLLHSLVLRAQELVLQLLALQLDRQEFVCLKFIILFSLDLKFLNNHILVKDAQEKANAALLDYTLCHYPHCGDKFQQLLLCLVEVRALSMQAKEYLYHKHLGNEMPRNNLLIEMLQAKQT
A short description of assay [8]: compounds suppressing VP16-driven luciferase signal – cell-based, luminescence, high throughput, counter-screen for LRH-1 inverse agonist project (AID 651615; in the data active = inhibition above about 33%). The following applies: Gal4-VP16 luciferase reporter cells, at 3.6 µM, stronger effect = higher value.

A number with no mark means an inactive call. The source made the active and inactive calls.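 Rule for the calls, unless noted: active = mean inhibition above 46.68%, the untreated control wells mean plus 3 SD; inactive = the rest.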

Chain of Nuclear receptor coactivator 1 (Homo sapiens) (Q15788 whole entry, looked up, the tested form may be a part): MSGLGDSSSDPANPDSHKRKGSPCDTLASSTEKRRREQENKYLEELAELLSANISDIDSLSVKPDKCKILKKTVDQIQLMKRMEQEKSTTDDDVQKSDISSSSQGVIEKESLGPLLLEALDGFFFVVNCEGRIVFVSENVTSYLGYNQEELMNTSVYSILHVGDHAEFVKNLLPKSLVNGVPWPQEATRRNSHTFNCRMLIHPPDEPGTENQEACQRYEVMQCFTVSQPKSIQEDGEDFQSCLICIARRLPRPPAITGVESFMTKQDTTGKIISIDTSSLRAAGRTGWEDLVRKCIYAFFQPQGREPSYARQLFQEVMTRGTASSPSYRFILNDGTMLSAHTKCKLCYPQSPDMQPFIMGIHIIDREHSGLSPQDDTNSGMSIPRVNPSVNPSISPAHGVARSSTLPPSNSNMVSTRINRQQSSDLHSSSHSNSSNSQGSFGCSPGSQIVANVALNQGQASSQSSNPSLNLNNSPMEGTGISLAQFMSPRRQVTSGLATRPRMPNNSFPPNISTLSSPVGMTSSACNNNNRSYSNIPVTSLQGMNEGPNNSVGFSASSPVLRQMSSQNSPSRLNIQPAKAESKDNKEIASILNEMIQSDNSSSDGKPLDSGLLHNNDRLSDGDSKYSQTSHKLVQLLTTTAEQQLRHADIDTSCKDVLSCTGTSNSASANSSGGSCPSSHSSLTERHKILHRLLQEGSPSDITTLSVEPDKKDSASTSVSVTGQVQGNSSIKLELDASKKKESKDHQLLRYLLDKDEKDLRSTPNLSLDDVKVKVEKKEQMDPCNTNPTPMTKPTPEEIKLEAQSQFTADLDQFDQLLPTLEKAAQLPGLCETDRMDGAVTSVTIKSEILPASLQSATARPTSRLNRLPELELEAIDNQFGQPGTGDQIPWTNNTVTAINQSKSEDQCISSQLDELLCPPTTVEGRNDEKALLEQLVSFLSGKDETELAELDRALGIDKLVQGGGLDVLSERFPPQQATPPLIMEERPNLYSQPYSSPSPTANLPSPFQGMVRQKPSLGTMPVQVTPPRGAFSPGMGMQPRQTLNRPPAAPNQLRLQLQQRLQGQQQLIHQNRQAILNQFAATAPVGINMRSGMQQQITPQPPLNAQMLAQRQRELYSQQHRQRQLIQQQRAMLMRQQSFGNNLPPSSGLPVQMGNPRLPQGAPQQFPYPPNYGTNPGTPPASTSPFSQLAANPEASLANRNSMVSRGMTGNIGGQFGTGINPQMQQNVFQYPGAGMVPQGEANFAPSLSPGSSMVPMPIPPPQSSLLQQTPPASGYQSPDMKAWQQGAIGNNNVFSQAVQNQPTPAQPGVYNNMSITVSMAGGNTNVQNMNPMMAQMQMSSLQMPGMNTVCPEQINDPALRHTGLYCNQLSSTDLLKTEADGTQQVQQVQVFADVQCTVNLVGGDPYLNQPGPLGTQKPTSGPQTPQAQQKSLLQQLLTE
Chain of Nuclear receptor coactivator 3 (Homo sapiens) (Q9Y6Q9 whole entry, looked up, the tested form may be a part): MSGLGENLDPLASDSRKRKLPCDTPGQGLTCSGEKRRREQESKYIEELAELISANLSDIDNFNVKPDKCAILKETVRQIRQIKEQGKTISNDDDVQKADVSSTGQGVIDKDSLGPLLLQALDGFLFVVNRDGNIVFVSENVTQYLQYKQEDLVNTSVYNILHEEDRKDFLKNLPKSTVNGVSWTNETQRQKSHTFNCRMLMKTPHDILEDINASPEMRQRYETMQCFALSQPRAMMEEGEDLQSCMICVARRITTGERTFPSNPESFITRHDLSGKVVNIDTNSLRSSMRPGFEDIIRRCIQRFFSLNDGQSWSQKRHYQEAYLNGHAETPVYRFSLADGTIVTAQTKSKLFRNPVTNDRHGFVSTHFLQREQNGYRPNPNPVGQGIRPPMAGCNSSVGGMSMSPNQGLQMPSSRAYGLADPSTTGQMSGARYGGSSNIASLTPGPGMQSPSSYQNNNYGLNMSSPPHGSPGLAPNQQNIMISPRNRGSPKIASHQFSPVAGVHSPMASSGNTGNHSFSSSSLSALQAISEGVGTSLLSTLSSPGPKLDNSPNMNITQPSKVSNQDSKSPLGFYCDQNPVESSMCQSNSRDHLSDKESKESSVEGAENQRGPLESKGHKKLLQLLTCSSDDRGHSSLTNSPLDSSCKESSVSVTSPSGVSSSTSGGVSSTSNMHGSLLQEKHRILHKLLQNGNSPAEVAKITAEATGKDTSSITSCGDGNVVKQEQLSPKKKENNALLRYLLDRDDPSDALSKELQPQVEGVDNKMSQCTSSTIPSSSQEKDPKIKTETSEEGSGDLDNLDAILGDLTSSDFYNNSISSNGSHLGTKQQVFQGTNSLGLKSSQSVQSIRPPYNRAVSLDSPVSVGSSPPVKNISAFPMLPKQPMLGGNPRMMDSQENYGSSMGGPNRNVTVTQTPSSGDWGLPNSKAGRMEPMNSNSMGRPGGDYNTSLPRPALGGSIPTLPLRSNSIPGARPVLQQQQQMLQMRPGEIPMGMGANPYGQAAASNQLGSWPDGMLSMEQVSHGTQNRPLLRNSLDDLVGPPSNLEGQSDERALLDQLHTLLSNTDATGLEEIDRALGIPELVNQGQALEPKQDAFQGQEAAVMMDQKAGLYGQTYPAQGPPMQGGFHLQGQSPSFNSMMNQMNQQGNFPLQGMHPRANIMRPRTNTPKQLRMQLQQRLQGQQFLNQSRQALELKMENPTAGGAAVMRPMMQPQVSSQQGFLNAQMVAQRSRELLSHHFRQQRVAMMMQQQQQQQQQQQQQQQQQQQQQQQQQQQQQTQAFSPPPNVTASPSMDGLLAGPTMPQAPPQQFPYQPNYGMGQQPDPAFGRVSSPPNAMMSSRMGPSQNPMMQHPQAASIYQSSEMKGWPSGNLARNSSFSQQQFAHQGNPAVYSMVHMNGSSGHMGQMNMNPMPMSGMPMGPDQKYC

Take `CC(C)(C)N(Cc1ccc2c(c1)OCO2)C(=O)/C=C\S(=O)c1ccccc1` (stereo not drawn): the inhibition (in general, the drop in the measured response relative to a control, in per cent) in assay [1] was 45% (active); in assay [2], 38.2% (active); in assay [3], 17.8%; in assay [4], 38.1% (active); in assay [5] it was 34.7% (active); in assay [6], 56.4% (active). For the same compound, the inhibition in assay [7] was 68.2% (active); in assay [8], 61.6% (active).
Regarding `COc1ccc(-[n+]2c(C)cc(/C=C3\Sc4ccccc4N3C)cc2C)cc1`, the inhibition is 74.4% (active) in assay [1]; 83.5% (active) in assay [2]; 47.5% (active) in assay [3]; 78.8% (active) in assay [4]; 74.5% (active) in assay [5]; 106% (active) in assay [6]. The inhibition in assay [7] was 90% (active); in assay [8] it was 87.4% (active).
Take `Cc1c(C)c2cccnc2c2ncccc12`: the inhibition in assay [1] is 88.2% (active); in assay [2], 65.7% (active); in assay [3], 72.8% (active); in assay [4] it was 65.7% (active); in assay [5] it was 89.9% (active); in assay [6], 108% (active). The inhibition is 91.9% (active) in assay [7] and 64.1% (active) in assay [8].
Turning to `Cc1ccc2[nH]cc(/C=C/c3cc[n+](C)cc3)c2c1`, the inhibition is 40.1% in assay [1]; 52.6% (active) in assay [2]; 14.5% in assay [3]; 59.7% (active) in assay [4]; 42.2% (active) in assay [5]; 84% (active) in assay [6]. Besides, the values for the inhibition in assay [7] and in assay [8] were 75.5% (active) and 70.5% (active), respectively.
Regarding `CCCc1nc2c(=O)n(C)c(=O)nc-2n(C)n1`, the inhibition in assay [1] is 70.5% (active); in assay [2] it was 66.6% (active); in assay [3], 18.4%; in assay [4] it was 64% (active); in assay [5], 56.5% (active); in assay [6], 68.8% (active). The inhibition is 72.8% (active) in assay [7] and 73.5% (active) in assay [8].
As to `COc1ccc2cc3cc(C(=O)Nc4cc(OC)c(OC)c(OC)c4)oc3nc2c1`, the inhibition in assay [1] was 37.1%; in assay [2] it was 33.5% (active); in assay [3], 9.93%; in assay [4], 46.1% (active); in assay [5], 71% (active); in assay [6], 55.1% (active). For the same compound, the inhibition in assay [7] was 74.7% (active); in assay [8], 56.5% (active).

These data come from PubChem BioAssay.
